High-throughput results (PubChem BioAssay)
An excerpt weighted towards active compounds, which were near 3.9% of everything screened.
H9c2 protect = myocardial damage modulation in H9c2 cells. H9c2 cardiomyocytes, H2O2 injury protection, ATPLite, 2 h. protection from H2O2 cell death, % at 20 µM. 360,000 tested, 0.63% active;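 active = compounds giving at least 50% protection of heart cells from peroxide-induced death in the single-dose screen, raw or plate-pattern-corrected value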;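 note: 0% = DMSO wells with peroxide and 100% = DMSO wells without peroxide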
UBC9 SUMO inh = SUMOylation inhibition. HTRF SUMOylation assay, SAE1/SAE2 + UBC9, in vitro. 290,000 tested, 0.36% active. P63279. inhibition, % at 35 µM; in the data active = inhibition above about 50%, passing the limit was not always enough
Target sequence (P63279 whole entry, looked up): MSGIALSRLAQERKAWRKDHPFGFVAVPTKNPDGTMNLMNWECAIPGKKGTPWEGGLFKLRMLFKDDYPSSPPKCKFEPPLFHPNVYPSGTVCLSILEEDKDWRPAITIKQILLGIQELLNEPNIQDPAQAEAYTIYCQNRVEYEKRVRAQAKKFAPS
ALR H2O2 inh = inhibitors of human sulfhydryl oxidase ALR | P55789 | purified ALR, DTT oxidation, H2O2 HRP-luminol luminescence | inhibition, % (concentration not given with the values) | 290,000 tested, 3.8% active | AID 485317;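 active = mean replicate inhibition above about 79%, with every replicate also reaching it, limit read from the data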
NTR1 agonist = activates human neurotensin receptor 1 | activation, % at 20 µM | AID 493036 | 330,000 tested, 0.17% active | P30989 | NTR1-U2OS beta-arrestin-GFP spot imaging, agonist mode;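 active = activation at or above 40% of the spot to cytoplasm intensity ratio, with at least 20 cells analyzed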;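 note: 0% = DMSO without peptide and 100% = 100 nM NTR1 peptide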
Target sequence (P30989 whole entry, looked up): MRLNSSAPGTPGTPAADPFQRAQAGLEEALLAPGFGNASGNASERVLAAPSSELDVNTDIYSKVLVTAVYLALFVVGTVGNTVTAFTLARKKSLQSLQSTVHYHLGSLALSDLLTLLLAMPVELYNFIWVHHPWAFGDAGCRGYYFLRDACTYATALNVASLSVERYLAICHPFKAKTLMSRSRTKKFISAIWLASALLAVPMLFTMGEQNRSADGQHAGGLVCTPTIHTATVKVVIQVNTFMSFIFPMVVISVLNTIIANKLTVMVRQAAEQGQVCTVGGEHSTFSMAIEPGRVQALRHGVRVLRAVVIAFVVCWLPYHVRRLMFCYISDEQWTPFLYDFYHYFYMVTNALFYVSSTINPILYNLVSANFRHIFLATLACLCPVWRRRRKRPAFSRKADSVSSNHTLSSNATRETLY
Numbers without * were called inactive; . = no result shown.

SMILES	H9c2 protect	UBC9 SUMO inh	ALR H2O2 inh	NTR1 agonist
CC1(C(=O)Nc2cccc(OC(F)(F)F)c2)Cc2c(-c3ccc(C(N)=O)cc3)ccnc2O1 (stereo not given)	56*	.	.	.
COc1ccc(NC(=O)CSc2nc3ccsc3c(=O)n2Cc2ccccn2)c(OC)c1	9	6	96*	0
COc1cc(-c2cc(C(=O)OCC(=O)NC3CC3)c3ccccc3n2)cc(OC)c1OC	64*	.	-2	3
C=CCn1c(-c2cc(OC)cc(OC)c2)n[nH]c1=S	-12	12	96*	0
CCOc1ccc(/C=N/NC(=O)c2nnn(-c3nonc3N)c2-c2ccc(OCC)cc2)cc1	2	8	-1	6
COc1ccc(CCN(Cc2cccs2)S(=O)(=O)c2ccc(C(=O)O)cc2)cc1OC	13	12	94*	-2
CCN1C(=O)N[C@@H](c2ccc(Br)cc2)C(C(=O)OC)=C1C	4	-12	-6	0
CCn1c(SCC(=O)Nc2ccc(N3CCOCC3)cc2)nnc1-c1ccc(OC)cc1	-1	5	-1	-2
COc1cc(C(=O)Nc2ccc(C)cc2)c2ccccc2n1	0	-1	1	4
CC1Cc2ccccc2N1C(=O)NC1CC(=O)N(c2ccc3c(c2)OCCO3)C1 (stereo not given)	-6	5	11	1
Cc1ccc(C)c(/C(O)=C2/C(=O)C(=O)N(CCN3CCOCC3)C2c2ccc(C)o2)c1 (stereo not given)	-1	14	.	-3
O=C(CSc1ccc(-c2ccccn2)nn1)NC1CCCC1	18	-20	-2	2
COc1cc(-c2ccc3cc(OC)c(OC)c(OC)c3c2)cc(OC)c1OC	4	.	.	.
C=CCn1cnc2c(c1=O)c1nc3ccccc3nc1n2/N=C/c1cccc(OC)c1	11	7	.	.
COc1ccc(Cc2n[nH]c(=O)c3ccccc23)cc1OC	62*	-10	.	0
CCOc1ccc(Nc2nc(Cc3nnc(SCC(=O)O)o3)cs2)cc1	-5	17	87*	0
N#Cc1c(NC(=O)c2ccc(Br)o2)n(-c2ccccc2)c2nc3ccccc3nc12	-4	95*	53	0
Cc1ccc(NC(=O)CSc2nnc(CSc3nc(C)cc(C)n3)n2Cc2ccco2)c(C)c1	3	8	.	2
CC(C)=CCc1c(O)cc(O)c2c1OC(c1ccc(O)cc1)CC2=O (stereo not given)	2	.	15	6
CCCN=C(C)c1c(-c2ccccc2)[nH]n(-c2nc3ccccc3s2)c1=O	18	16	37	7
COc1ccc(C(=O)Oc2cccc3cccnc23)cc1[N+](=O)[O-]	-3	7	-21	2
FC(F)(F)c1cnc(Sc2nc3nccc(-c4ccc(Cl)cc4)n3n2)c(Cl)c1	-8	-21	-2	22
COc1cccc(/C=N/NC(=O)CC2C(=O)NN=C2C)c1O (stereo not given)	3	13	97*	-1
O=C(c1nnsc1S(=O)c1ccc(Cl)cc1)N1CCOCC1 (stereo not given)	-30	8	.	7
CN(C=O)c1ccc(CSc2ccccc2)cc1	-4	.	.	.
SMILES	H9c2 protect	UBC9 SUMO inh	ALR H2O2 inh	NTR1 agonist
Cc1cc(-c2nnc(SCC(=O)NC3CCCC3)o2)no1	7	22	-6	0
CN1CCc2c(sc(NC(=O)c3cc(Cl)sc3Cl)c2C(N)=O)C1	14	11	97*	-1
COCCN(C(=O)Nc1ccc(F)cc1F)c1nc2ccccc2s1	-3	0	-21	0
NC(=O)Nc1ccc(C(=O)N2CCN(S(=O)(=O)Cc3ccccc3)CC2)cc1	6	.	-1	0
Cc1cc(C)n2cc(CSCc3ccco3)nc2n1	6	14	.	-2
Cc1ccc(OCc2nn3c(-c4ccco4)nnc3s2)cc1	7	13	6	-1
C=CCn1c(SCC(=O)c2cccs2)nnc1-c1cccc(OC)c1	7	8	93*	1
CC(=O)Nc1ccc(S(=O)(=O)NNC(=S)NCC2CCCO2)cc1 (stereo not given)	-2	11	90*	-1
CCc1nnc(NC(=O)CSc2nnc(CNc3ccc(Cl)cc3)o2)s1	-3	20	99*	0
COc1ccc(CCNC(=O)c2sc(=S)n(C)c2N)cc1	1	-21	4	18
CC(=O)Nc1cccc(N2CCCC2=O)c1	4	12	99*	0
CCN(CC)c1ccc(NC(=O)COC(=O)C23CCC(=O)N2c2ccccc2S3)cc1 (stereo not given)	-6	-4	97*	-2
CC(C)NC(=S)N/N=C/c1c[nH]c2ccccc12	-18	-6	74	14
CCCc1cc(=O)oc2cc(OCC(=O)N3CC[C@@]4(O)CCCC[C@H]4C3)ccc12	3	.	.	.
Cc1ccc(Nc2c(-c3ccc(C)o3)nc3ncccn23)cc1	1	12	.	1
COc1cccc(-c2csc(NC(=O)Oc3ccccc3)n2)c1	-2	-7	37	0
CC1(C)Cc2c(sc(NC(=O)c3ccco3)c2C(=O)O)CO1	-6	17	9	0
O=c1cc(CO)oc(CN2CCN(c3ccccc3)CC2)c1O	6	21	98*	1
Cc1cccc(NCc2nc(-c3ccccc3)no2)c1	-14	5	91*	0
COc1ccc(CC(=O)N/N=C(\C)CC(=O)Nc2ccc(N(C)C)cc2)cc1	-3	-2	94*	0
CC1(/[N+]([O-])=C/c2ccc(F)cc2)CCCCC1=O (stereo not given)	5	26	.	-1
C#CCNC(=O)C1=C[C@@H](C2CC2)C[C@@H](OCCCCO)O1	4	4	-23	0
Nc1ccccc1Sc1c[nH]c2ccccc12	-6	-12	99*	1
Cc1ccn2cc(-c3cccc(NS(C)(=O)=O)c3)nc2c1	-10	28	97*	-1
CCOc1cc(/C=N/NC(=O)c2ccc(=O)n(C)c2)ccc1O	2	3	99*	0
SMILES	H9c2 protect	UBC9 SUMO inh	ALR H2O2 inh	NTR1 agonist
CC(=O)N1CCN=C1SCc1ccccc1F	-1	4	99*	-1
NC(=O)COc1cccc2cccnc12	1	18	-4	-1
CCC(Oc1ccccc1)C(=O)Nc1ncc([N+](=O)[O-])s1 (stereo not given)	-28	3	97*	-2
CSc1ccc(S(=O)(=O)N2CCC(C(=O)NCc3cccnc3)CC2)cc1	-8	-9	-18	2
CCOC(=O)C1=C(C)N=c2s/c(=C/c3ccc(OCC(=O)O)cc3)c(=O)n2C1c1ccc(SC)cc1 (stereo not given)	24	29	-7	5
CCOc1cc(/C=C2/SC(=S)N(CC(=O)O)C2=O)ccc1OC(=O)c1cccs1	-8	2	.	0
CCN(CC)S(=O)(=O)c1ccc(S(=O)(=O)N(CC(=O)Nc2ccccc2)CC2CCCO2)cc1 (stereo not given)	6	.	98*	2
O=C(CSc1n[nH]c(-c2ccco2)n1)Nc1sc2c(c1C(=O)Nc1ccccc1)CCCC2	-3	7	98*	6
O=C1/C(=C\c2ccc(O)c(O)c2)N=C2CCCCCN12	28	-18	99*	1
Cc1ccc(S(=O)(=O)NNC(=O)C(=O)NNc2ccccn2)cc1	3	-20	95*	0
Fc1ccc(CNC(=S)NC2CCCCC2)cc1	8	2	1	-1
Cn1cc(Cl)c(-c2n[nH]c(=S)n2-c2ccc(F)cc2)n1	0	6	88*	0
